# Assay results as given in PubChem BioAssay.
# “And” between values parts separate entries of the source, which are not always exact repeats. Identical values can stand only once. Inconclusive results are not listed. For some of these results: Results with a measured potency or affinity are listed apart. The source made the active and inactive calls. Unless noted, how the calls were made is not given here.
# How the values were obtained:
# [1] = antimalarial activity against Dd2 strain (AID 2302;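 active means growth inhibition above 50% at the single 2 µM test dose, taken to imply half-maximal potency below 2 µM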;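 further: 0% = DMSO untreated growth and 100% = chloroquine plus artemisinin killed control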); settings: P. falciparum Dd2 in RBCs, LDH growth readout, 72 h; at 2 µM; stronger effect = higher value
# [2] = HepG2 cytotoxicity, primary screen, cytotoxicity control for P. falciparum antimalarial project, cell-based, ATP luminescence (AID 2303;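 active means inhibition above 50%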;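 further: 0% = DMSO wells and 100% = digitonin-killed cells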); settings: HepG2 viability, 24-48 h, at 10 µM, stronger effect = higher value
# [3] = target: L-lactate dehydrogenase (Plasmodium falciparum (isolate CDC / Honduras)) (UniProt Q27743); assay: PfLDH activity inhibition – cell lysate, 3D7 strain, counter-screen for P. falciparum growth inhibition project (AID 2304);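 further: 0% = vehicle and 100% = reference inhibitor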; settings: P. falciparum 3D7 crude extract, LDH APAD/NBT absorbance; at 2 µM; stronger effect = higher value
# Sequence of L-lactate dehydrogenase (Plasmodium falciparum (isolate CDC / Honduras)) (Q27743 whole entry, looked up): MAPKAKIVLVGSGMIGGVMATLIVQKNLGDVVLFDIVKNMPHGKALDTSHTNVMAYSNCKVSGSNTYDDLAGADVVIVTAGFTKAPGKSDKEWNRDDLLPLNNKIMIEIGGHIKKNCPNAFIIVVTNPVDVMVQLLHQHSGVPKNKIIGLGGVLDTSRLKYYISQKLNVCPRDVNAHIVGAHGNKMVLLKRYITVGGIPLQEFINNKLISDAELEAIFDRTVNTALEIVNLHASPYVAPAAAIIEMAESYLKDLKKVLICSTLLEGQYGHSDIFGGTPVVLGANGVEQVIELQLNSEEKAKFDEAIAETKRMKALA
# [4] = inhibition of 3D7 malaria parasite growth – strain 3D7 (AID 2306);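 further: 0% = DMSO wells and 100% = chloroquine plus artemisinin control wells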; settings: P. falciparum 3D7 erythrocytic growth, LDH absorbance, 72 h; at 2 µM; stronger effect = higher value
# [5] = target: Calcium-dependent protein kinase 1 (Plasmodium falciparum (isolate 3D7)) (UniProt P62344); assay: PfCDPK1 kinase inhibitors, biochemical, TCAMS library (AID 1159585; cut-off not given, nearly all actives have IC50 up to about 0.98 µM;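 further: inhibitors leave more ATP so luminescence rises with inhibition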); settings: recombinant PfCDPK1, Kinase-Glo ATP depletion luminescence
# Sequence of Calcium-dependent protein kinase 1 (Plasmodium falciparum (isolate 3D7)) (P62344 whole entry, looked up): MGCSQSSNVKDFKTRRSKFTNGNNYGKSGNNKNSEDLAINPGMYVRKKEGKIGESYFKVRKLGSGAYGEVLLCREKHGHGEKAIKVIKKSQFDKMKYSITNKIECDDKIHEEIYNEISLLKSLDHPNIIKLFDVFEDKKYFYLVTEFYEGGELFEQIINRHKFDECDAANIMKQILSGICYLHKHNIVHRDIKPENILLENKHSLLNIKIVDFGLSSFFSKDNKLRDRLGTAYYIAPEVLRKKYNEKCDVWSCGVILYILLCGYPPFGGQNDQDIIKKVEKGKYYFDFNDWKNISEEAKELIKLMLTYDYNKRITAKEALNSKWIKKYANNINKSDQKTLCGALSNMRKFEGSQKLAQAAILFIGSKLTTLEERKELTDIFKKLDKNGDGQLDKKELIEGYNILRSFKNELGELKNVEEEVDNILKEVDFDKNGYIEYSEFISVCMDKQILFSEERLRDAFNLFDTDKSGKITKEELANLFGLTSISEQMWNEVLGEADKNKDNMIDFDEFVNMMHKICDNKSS
# [6] = target: Plasmodium falciparum protein kinase 6 (PK6, PF3D7_1337100) (UniProt Q8IDW1); assay: PfPK6 kinase inhibitors, biochemical, TCAMS library (AID 1159586); settings: recombinant PfPK6, Kinase-Glo ATP depletion luminescence
# Sequence of Plasmodium falciparum protein kinase 6 (PK6, PF3D7_1337100) (Q8IDW1 1-305): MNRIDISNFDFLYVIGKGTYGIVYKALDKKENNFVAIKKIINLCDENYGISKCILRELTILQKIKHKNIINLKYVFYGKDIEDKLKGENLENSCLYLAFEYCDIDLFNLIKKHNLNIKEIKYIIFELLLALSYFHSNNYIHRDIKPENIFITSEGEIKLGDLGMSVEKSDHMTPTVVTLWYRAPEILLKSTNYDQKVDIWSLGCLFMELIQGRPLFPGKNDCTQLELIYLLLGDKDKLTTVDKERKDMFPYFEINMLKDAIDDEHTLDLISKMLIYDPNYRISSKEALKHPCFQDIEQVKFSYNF
# [7] = target: Protein kinase 7 (PK7), Plasmodium falciparum 3D7 (PF3D7_0213400) (UniProt Q7YTF7); assay: inhibition of Plasmodium PK7 catalytic activity – biochemical, TCAMS antimalarial set, Kinase-Glo luminescence (AID 1159587); settings: recombinant PfPK7, Kinase-Glo ATP depletion luminescence
# Sequence of Protein kinase 7 (PK7), Plasmodium falciparum 3D7 (PF3D7_0213400) (Q7YTF7 1-343): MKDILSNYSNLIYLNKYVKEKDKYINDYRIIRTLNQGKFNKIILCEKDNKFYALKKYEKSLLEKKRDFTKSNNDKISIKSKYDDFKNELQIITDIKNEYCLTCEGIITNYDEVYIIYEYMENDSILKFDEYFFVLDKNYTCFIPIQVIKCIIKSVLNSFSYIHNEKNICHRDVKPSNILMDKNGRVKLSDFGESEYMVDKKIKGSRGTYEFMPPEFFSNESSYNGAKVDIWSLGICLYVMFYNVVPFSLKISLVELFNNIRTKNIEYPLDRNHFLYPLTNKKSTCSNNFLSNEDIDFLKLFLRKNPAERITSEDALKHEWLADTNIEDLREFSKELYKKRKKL
# [8] = target: Calcium-dependent protein kinase 4 (Plasmodium falciparum (isolate 3D7)) (UniProt Q8IBS5); assay: PfCDPK4 kinase inhibitors, biochemical, TCAMS library (AID 1159588; cut-off not given, nearly all actives have IC50 up to about 0.91 µM); settings: recombinant PfCDPK4, Kinase-Glo ATP depletion luminescence
# Sequence of Calcium-dependent protein kinase 4 (Plasmodium falciparum (isolate 3D7)) (Q8IBS5 whole entry, looked up): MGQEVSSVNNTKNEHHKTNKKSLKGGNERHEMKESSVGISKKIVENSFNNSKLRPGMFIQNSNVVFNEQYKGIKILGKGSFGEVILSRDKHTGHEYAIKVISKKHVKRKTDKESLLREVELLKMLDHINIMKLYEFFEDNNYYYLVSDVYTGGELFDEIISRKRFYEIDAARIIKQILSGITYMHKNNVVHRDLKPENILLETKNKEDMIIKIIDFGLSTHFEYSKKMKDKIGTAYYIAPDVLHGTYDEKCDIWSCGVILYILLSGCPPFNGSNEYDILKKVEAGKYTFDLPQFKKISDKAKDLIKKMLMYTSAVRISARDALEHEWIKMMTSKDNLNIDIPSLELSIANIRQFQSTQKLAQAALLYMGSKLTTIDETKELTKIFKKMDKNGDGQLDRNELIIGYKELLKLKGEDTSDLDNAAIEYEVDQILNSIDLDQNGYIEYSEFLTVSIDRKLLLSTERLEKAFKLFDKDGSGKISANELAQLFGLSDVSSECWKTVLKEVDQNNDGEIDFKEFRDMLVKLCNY
# [9] = growth inhibition of DIPG glioma cells, dose response, cell-based, SU-DIPG-XVII, MIPE5.0, CellTiter-Glo, qHTS (AID 1347060; cut-off not given, nearly all actives have AC50 up to about 26 µM;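 further: cells exposed to compound for 48 hours before viability readout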); settings: SU-DIPG-XVII viability, CellTiter-Glo ATP luminescence
# [10] = growth inhibition of DIPG glioma cells, dose response, cell-based, SU-DIPG-XIII, MIPE4.0, CellTiter-Glo, qHTS (AID 1347061; cut-off not given, nearly all actives have AC50 up to about 37 µM;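 further: cells exposed to compound for 48 hours before readout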); settings: SU-DIPG-XIII viability, CellTiter-Glo ATP luminescence
# [11] = growth inhibition of DIPG glioma cells, dose response, cell-based, JHH-DIPG-1, MIPE4.0, CellTiter-Glo, qHTS (AID 1347062; cut-off not given, nearly all actives have AC50 up to about 27 µM;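 further: cells exposed to compound for two days before readout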); settings: JHH-DIPG-1 viability, CellTiter-Glo ATP luminescence
# [12] = growth inhibition of DIPG glioma cells, dose response, cell-based, SU-DIPG-IV, MIPE4.0, CellTiter-Glo, qHTS (AID 1347063; cut-off not given, nearly all actives have AC50 up to about 30 µM;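 further: compound exposure lasted 48 hours before the viability readout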); settings: SU-DIPG-IV viability, CellTiter-Glo ATP luminescence
# [13] = growth inhibition of DIPG glioma cells, dose response, cell-based, SU-DIPG-XIII, MIPE5.0, CellTiter-Glo, qHTS (AID 1347064; cut-off not given, nearly all actives have AC50 up to about 23 µM;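 further: cells exposed to compound for 48 hours before the viability read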); settings: SU-DIPG-XIII viability, CellTiter-Glo ATP luminescence
# [14] = viability loss in pontine glioma line – cell-based, SU-DIPG-XXV, MIPE5.0, CellTiter-Glo, qHTS, dose response (AID 1347065; cut-off not given, nearly all actives have AC50 up to about 26 µM;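 further: cells exposed to compound for 48 hours before ATP readout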); settings: CellTiter-Glo ATP luminescence
# [15] = JHH-DIPG-1 glioma cell viability, MIPE5.0 library, CellTiter-Glo luminescence, qHTS (AID 1347067; cut-off not given, nearly all actives have AC50 up to about 26 µM;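 further: cells exposed to compound for 48 hours before readout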); settings: JHH-DIPG-1 glioma viability, CellTiter-Glo ATP luminescence
# [16] = SU-DIPG-XXV glioma cell viability, MIPE5.0 library, qHTS (AID 1347068; cut-off not given, nearly all actives have IC50 up to about 30 µM;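 further: cells exposed to compound for 48 hours before viability readout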)
# [17] = sensitizers of A549 cells to miR-34 induction, primary screen, imaging, A549 dox-inducible miR-34, nuclei and caspase counts (AID 1347080;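 active means compounds whose cell count with miR-34 switched on is under 0.7 times the count with it off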); settings: A549 miR-34 inducible, Hoechst nuclei count, 48 h
# [18] = survival rescue of mitochondrial mutant cells in low glucose, primary screen, MELAS cybrids, Rieske KO mouse fibroblasts, CellTiter-Glo (AID 1508586;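 active means mean z-score across replicates of 1.96 or higher in either the MELAS or the Rieske mutant cell line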;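 further: z relative to plate mean and SD of compound and empty wells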)
# [19] = test system: Aerobactin synthetase IucA (Klebsiella pneumoniae); assay: IucA aerobactin synthetase inhibitors, biochemical, Tocris library, absorbance (AID 1345561); settings: purified IucA enzyme assay, absorbance (OD) read-out; stronger effect = lower value;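 tested at 8 µM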;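 further: 100% = enzyme without compound and 0% = no enzyme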
# [20] = viability rescue of complex I mutant cybrids, primary screen, cell-based, galactose medium, ATP luminescence (AID 1645843;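 active means z-score of at least 1.8 in each of two replicates, scored against plate mean and spread of sample wells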;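 further: positive z means more ATP and so rescue of galactose-driven cybrid death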); settings: complex I mutant cybrid cells, 72 h, stronger effect = higher value
# [21] = inhibitors of Cryptococcus chitosan production, flow cytometry, Cibacron Brilliant Red staining (AID 1347148); settings: Cryptococcus neoformans chitosan, stronger effect = lower value; at 10 µM unless noted;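 further: compound exposure lasted three days at 37 degrees C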
# [22] = stronger effect = lower value, cell number ratio, induced over uninduced
# [23] = measured here: relative caspase fold change +Dox/-Dox
# [24] = measured here: total cells with miR-34 induction, stronger effect = lower value
# [25] = measured here: total cells without miR-34 induction
# [26] = MELAS cybrid survival, CellTiter-Glo 48 h, stronger effect = higher value
# [27] = Rieske KO mouse fibroblast survival, CellTiter-Glo 72 h
compound,measurement,setting,value
CCS(=O)(=O)Nc1ccc2[nH]c(O)c(C(=Nc3ccc(CN4CCCCC4)cc3)c3ccccc3)c2c1,growth inhibition,[1],74% (active)
same,inhibition,[2],53% (active)
same,inhibition,[3],6% (inactive)
same,growth inhibition,[4],87% (active)
same,outcome,[5],inactive
same,outcome,[6],inactive
same,outcome,[7],inactive
same,outcome,[8],inactive
same,AC50,[9],0.263 µM (active)
same,AC50,[10],0.662 µM (active)
same,AC50,[11],5.9 µM (active)
same,AC50,[12],5.9 µM (active)
same,AC50,[13],0.263 µM (active)
same,AC50,[14],0.0833 µM (active)
same,AC50,[15],0.742 µM (active)
same,IC50,[16],0.468 µM (active)
same,fold change,[17]; [22],1 (inactive)
same,fold change,[17]; [23],0.435
same,cell count,[17]; [24],720
same,cell count,[17]; [25],718
same,z-score,[18]; [26],0.158 (inactive)
same,z-score,[18]; [27],-2.81
O=C(C=Cc1cn(-c2ccccc2)nc1-c1cccs1)N1CCN(c2ccncc2)CC1,growth inhibition,[1],61% (active)
same,inhibition,[2],31% (inactive)
same,inhibition,[3],1% (inactive)
same,growth inhibition,[4],100% (active)
same,outcome,[5],inactive
same,outcome,[6],inactive
same,outcome,[7],inactive
same,outcome,[8],inactive
CS(=O)(=O)CCNCc1nc(-c2ccc3ncnc(Nc4ccc(OCc5cccc(F)c5)c(Cl)c4)c3c2)cs1,growth inhibition,[1],34% (inactive)
same,inhibition,[2],8% (inactive)
same,inhibition,[3],-3% (inactive)
same,growth inhibition,[4],98% (active)
same,outcome,[5],inactive
same,outcome,[6],inactive
same,outcome,[7],inactive
same,outcome,[8],inactive
same,remaining activity,[19],122% (inactive)
same,fold change,[17]; [22],0.987 (inactive)
same,fold change,[17]; [23],0.867
same,cell count,[17]; [24],7720
same,cell count,[17]; [25],7820
same,z-score,[20],-0.46 (inactive)
COc1cc2c(Nc3ccc(NC(=O)c4ccccc4)cc3)ncnc2cc1OCCCN1CCOCC1,growth inhibition,[1],93% (active)
same,inhibition,[2],14% (inactive)
same,inhibition,[3],5% (inactive)
same,growth inhibition,[4],99% (active)
same,outcome,[5],inactive
same,outcome,[6],inactive
same,outcome,[7],inactive
same,outcome,[8],inactive
same,remaining activity,[19],94.5% (inactive)
same,AC50,[9],4.68 µM (active)
same,AC50,[11],20.9 µM (active)
same,AC50,[12],18.7 µM (active)
same,AC50,[14],1.32 µM (active)
same,AC50,[15],20.9 µM (active)
same,IC50,[16],8.33 µM (active)
same,fold change,[17]; [22],1.01 (inactive) and 1.03 (inactive)
same,fold change,[17]; [23],1 and 1.45
same,cell count,[17]; [24],1920 and 4040
same,cell count,[17]; [25],1900 and 3920
same,z-score,[18]; [26],-0.661 (inactive)
same,z-score,[18]; [27],0.628
same,z-score,[20],-0.64 (inactive)
Cc1cnc(N)c(/C=C/c2cncc(C(=O)NCCc3ccc(Cl)cc3Cl)c2)c1,growth inhibition,[1],100% (active)
same,inhibition,[2],2% (inactive)
same,outcome,[5],inactive
same,outcome,[6],inactive
same,outcome,[7],inactive
same,outcome,[8],inactive
CCc1cc(I)c2c(c1)C(NCCCNc1cc(=O)c3ccccc3[nH]1)CCN2 (centres undefined),growth inhibition,[1],32% (inactive)
same,inhibition,[2],19% (inactive)
same,inhibition,[3],-1% (inactive)
same,growth inhibition,[4],89% (active)
same,outcome,[5],inactive
same,outcome,[6],inactive
same,outcome,[7],inactive
same,outcome,[8],inactive
COc1cc(F)c2ncc(Cl)c([C@H](O)CN3CCC(NCc4cc5c(cn4)OCCO5)CC3)c2c1,growth inhibition,[1],49% (inactive)
same,inhibition,[2],10% (inactive)
same,inhibition,[3],4% (inactive)
same,growth inhibition,[4],102% (active)
same,outcome,[5],inactive
same,outcome,[6],inactive
same,outcome,[7],inactive
same,outcome,[8],inactive
C[C@H](Cc1ccc(C[C@@H](C)NCC(O)c2cc(Cl)c(N)c(Cl)c2)cc1)NCC(O)c1cc(Cl)c(N)c(Cl)c1 (some centres undefined),growth inhibition,[1],50% (active)
same,inhibition,[2],26% (inactive)
same,inhibition,[3],-3% (inactive)
same,growth inhibition,[4],98% (active)
same,outcome,[5],inactive
same,outcome,[6],inactive
same,outcome,[7],inactive
same,outcome,[8],inactive
Cc1noc(C)c1-c1cccc(CNCc2cccc(-c3csc(-c4nc5ccccc5[nH]4)c3)c2)c1,growth inhibition,[1],74% (active)
same,inhibition,[2],32% (inactive)
same,inhibition,[3],-7% (inactive)
same,growth inhibition,[4],100% (active)
same,outcome,[5],inactive
same,outcome,[6],inactive
same,outcome,[7],inactive
same,outcome,[8],inactive
CCOc1ccc(-c2nc3ccc(-c4nc5ccc(N6CCN(C)CC6)cc5[nH]4)cc3[nH]2)cc1,growth inhibition,[1],99% (active)
same,inhibition,[2],16% (inactive)
same,inhibition,[3],1% (inactive)
same,growth inhibition,[4],100% (active)
same,outcome,[5],inactive
same,outcome,[6],inactive
same,outcome,[7],inactive
same,outcome,[8],inactive
same,fold change,[17]; [22],1.13 (inactive)
same,fold change,[17]; [23],0.41
same,cell count,[17]; [24],805
same,cell count,[17]; [25],711
same,fold fluorescence,[21],1.62 [at 110.5 µM] (inactive)
FC(F)(F)c1ccc2nccc(NN=Cc3ccc(Cl)cc3)c2c1,growth inhibition,[1],53% (active)
same,inhibition,[2],5% (inactive)
same,inhibition,[3],-2% (inactive)
same,growth inhibition,[4],102% (active)
same,outcome,[5],inactive
same,outcome,[6],inactive
same,outcome,[7],inactive
same,outcome,[8],inactive
Oc1ccccc1CN(CCCN(Cc1ccccn1)Cc1ccccc1O)Cc1ccccn1,growth inhibition,[1],92% (active)
same,inhibition,[2],64% (active)
same,inhibition,[3],3% (inactive)
same,growth inhibition,[4],92% (active)
same,outcome,[5],inactive
same,outcome,[6],inactive
same,outcome,[7],inactive
same,outcome,[8],inactive
CC1(C)C(=O)NC2=C1C(=O)C(=O)c1ccccc12,inhibition,[2],-8% (inactive)
same,inhibition,[3],1% (inactive)
same,growth inhibition,[4],93% (active)
same,outcome,[5],inactive
same,outcome,[6],inactive
same,outcome,[7],inactive
same,outcome,[8],inactive
same,remaining activity,[19],80.1% (inactive)
same,fold change,[17]; [22],0.672 (active)
same,fold change,[17]; [23],1.77
same,cell count,[17]; [24],1170
same,cell count,[17]; [25],1740
same,z-score,[20],-0.705 (inactive)
CC(C)Oc1ccc2c(c1)OC(c1ccccc1)(C(F)(F)F)NC2=O (centres undefined),growth inhibition,[1],98% (active)
same,inhibition,[2],-6% (inactive)
same,inhibition,[3],-2% (inactive)
same,growth inhibition,[4],101% (active)
same,outcome,[5],inactive
same,outcome,[6],inactive
same,outcome,[7],inactive
same,outcome,[8],inactive
